Unmarked numbers belong to inactive results. Records with an inconclusive call do not appear. Active and inactive are the calls of the source. Unless noted, calls come from the whole dose curve; as a rule, active = well fitted curve in the direction sought with a large enough effect in the repeat runs; inconclusive = weak or mixed curves; inactive = no such curve, though single readings can be large; an effect the other way counts as inactive or inconclusive.

Experiment [1] can be described thus: A CellTox Green Cytotoxicity Assay to monitor cytotoxicity in HEK293 cells - 16 hour (AID 1224888). Note: nearly all actives have a fitted effect of over 35% in size. The essentials: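 Cytotoxicity was tracked continuously in HEK293 cells by a DNA-binding dye excluded from viable cells. Compounds were transferred in DMSO 5 h after seeding; fluorescence was recorded at intervals up to 40 h.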
Experiment [2] can be described thus: qHTS RealTime-Glo MT Cell Viability Assay in HepG2 cells - 0 hour (AID 1224889). Note: nearly all actives have a fitted effect of over 50% in size. Note: potency is the fitted concentration of half-maximal effect. The essentials:
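Tox21 10K library screened in qHTS format on HepG2 cells carrying RealTime-Glo reagents. Compounds were added after a 5 h preincubation, and the luminescent signal from continuous culture was measured repeatedly during 40 h treatment.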
For orientation: In qHTS, concentration-response curves come from the screen itself.

A short description of experiment [3]: A CellTox Green Cytotoxicity Assay to monitor cytotoxicity in HepG2 cells - 8 hour (AID 1224890). Note: nearly all actives have a fitted effect of over 45% in size. Put shortly: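 Real-time, homogeneous cytotoxicity readout: dead-cell DNA staining by CellTox Green in HepG2 monolayers, fluorescence measured at timed intervals up to 40 h of continuous compound exposure.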
Experiment [4] can be described thus: qHTS assay to identify small molecule antagonists of the estrogen receptor alpha (ER-alpha) signaling pathway using the BG1 cell line in the presence of 0.1 nM 17-beta-estradiol - cell viability counter screen (AID 1259241). Note: nearly all actives have a fitted effect of over 40% in size. The essentials:
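Estradiol-stimulated (0.1 nM) VM7Luc4E2 cells exposed to compounds 22 hr; viability measured by fluorescence of cleaved CellTiter-Fluor substrate after 30 min.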

Experiment [5] in a line: qHTS assay to identify small molecule antagonists of the androgen receptor (AR) signaling pathway using the MDA cell line in the presence of 0.5 nM R1881 - cell viability counter screen (AID 1259242). Note: nearly all actives have a fitted effect of over 45% in size. Put shortly:
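Cytotoxicity toward MDA-kb2 cells is measured by CellTiter-Fluor live-cell protease fluorescence after 16 hr compound exposure at 37C in the presence of 0.5 nM R1881 stimulator.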

Experiment [6] concerns the target Androgen receptor (Homo sapiens) (UniProt P10275). Put plainly: qHTS assay to identify small molecule antagonists of the androgen receptor (AR) signaling pathway using the MDA cell line in the presence of 0.5 nM R1881 (AID 1259243). Note: nearly all actives have a fitted effect of over 50% in size. The essentials: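 Steps: seed MDA-kb2 cells, incubate 5 hr at 37C; pin-transfer compounds in DMSO; add R1881 to 0.5 nM final; incubate 16 hr; add ONE-Glo, wait 30 min at room temperature; read luminescence.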

A short description of experiment [7]: qHTS assay to identify small molecule HDAC inhibitors (AID 1259364). Note: top concentration of the series differs between compounds; nearly all actives have a fitted effect of over 45% in size. Put shortly: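 Homogeneous cell-based luminescent assay of endogenous class I/II HDAC activity; HCT-116 cells, 2 h compound exposure, 30 min HDAC-Glo development at RT.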
Experiment [8] is described as follows: qHTS assay to identify small molecule HDAC inhibitors - cell viability counter screen (AID 1259365). Note: series mostly up to about 92 µM; nearly all actives have a fitted effect of over 50% in size. The essentials: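 After overnight seeding at 1,500 cells per well, wild-type HCT-116 cultures took up compounds in DMSO for 2hr at 37 C. Viable cell content came from luminescence with CellTiter-Glo.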
Experiment [9] addresses Estrogen receptor (Homo sapiens) (UniProt P03372). Nature of the experiment: qHTS assay to identify small molecule antagonists of the estrogen receptor alpha (ER-alpha) signaling pathway using the BG1 cell line in the presence of 0.1 nM 17-beta-estradiol (AID 1259244). Note: nearly all actives have a fitted effect of over 50% in size. The essentials:
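After 5 days in hormone-depleted medium (charcoal-stripped serum, no phenol red), VM7Luc4E2 cells were seeded, incubated 24 h, then co-treated with compound and 0.1 nM (final) estradiol for 22 h before luminescence detection.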

Experiment [10] is described as follows: qHTS assay to identify small molecule phospholipidosis (PLD) inducers (AID 1259344; active = well fitted curve in the direction sought with a large enough effect; an effect the other way counts as inactive or inconclusive). Put shortly: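 Phospholipidosis is scored by imaging LipidTOX-stained pits in HepG2 cells exposed to compound for 24 h at 37 C; pit counts and integrated intensities per well and per cell serve as outputs.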
% is set by controls: 0 for no effect and ±100 for the full control effect.

Sequence of Androgen receptor (Homo sapiens) (P10275 whole entry, looked up): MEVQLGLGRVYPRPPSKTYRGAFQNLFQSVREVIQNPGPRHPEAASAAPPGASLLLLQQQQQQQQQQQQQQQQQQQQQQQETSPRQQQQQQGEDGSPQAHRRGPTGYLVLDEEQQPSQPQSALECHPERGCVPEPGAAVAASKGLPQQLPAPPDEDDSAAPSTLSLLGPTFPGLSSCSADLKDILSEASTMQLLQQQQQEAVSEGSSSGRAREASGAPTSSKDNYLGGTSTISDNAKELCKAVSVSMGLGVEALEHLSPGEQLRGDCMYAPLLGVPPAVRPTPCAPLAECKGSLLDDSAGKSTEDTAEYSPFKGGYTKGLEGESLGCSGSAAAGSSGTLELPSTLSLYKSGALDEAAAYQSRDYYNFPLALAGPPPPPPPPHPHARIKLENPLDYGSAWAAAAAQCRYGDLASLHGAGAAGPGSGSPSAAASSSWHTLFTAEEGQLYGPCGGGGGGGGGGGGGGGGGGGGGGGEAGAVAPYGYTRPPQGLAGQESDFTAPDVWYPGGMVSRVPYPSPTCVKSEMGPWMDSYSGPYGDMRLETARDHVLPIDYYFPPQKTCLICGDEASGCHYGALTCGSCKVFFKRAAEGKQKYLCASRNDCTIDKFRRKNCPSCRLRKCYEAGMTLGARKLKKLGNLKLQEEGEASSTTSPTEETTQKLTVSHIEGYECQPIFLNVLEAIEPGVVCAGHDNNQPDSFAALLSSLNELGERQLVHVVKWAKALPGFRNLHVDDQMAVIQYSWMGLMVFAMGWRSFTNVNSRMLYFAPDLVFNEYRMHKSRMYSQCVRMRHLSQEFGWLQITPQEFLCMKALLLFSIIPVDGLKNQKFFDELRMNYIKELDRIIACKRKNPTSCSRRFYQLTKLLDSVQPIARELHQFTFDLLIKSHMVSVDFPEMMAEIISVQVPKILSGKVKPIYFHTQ
Sequence of Estrogen receptor (Homo sapiens) (P03372 whole entry, looked up): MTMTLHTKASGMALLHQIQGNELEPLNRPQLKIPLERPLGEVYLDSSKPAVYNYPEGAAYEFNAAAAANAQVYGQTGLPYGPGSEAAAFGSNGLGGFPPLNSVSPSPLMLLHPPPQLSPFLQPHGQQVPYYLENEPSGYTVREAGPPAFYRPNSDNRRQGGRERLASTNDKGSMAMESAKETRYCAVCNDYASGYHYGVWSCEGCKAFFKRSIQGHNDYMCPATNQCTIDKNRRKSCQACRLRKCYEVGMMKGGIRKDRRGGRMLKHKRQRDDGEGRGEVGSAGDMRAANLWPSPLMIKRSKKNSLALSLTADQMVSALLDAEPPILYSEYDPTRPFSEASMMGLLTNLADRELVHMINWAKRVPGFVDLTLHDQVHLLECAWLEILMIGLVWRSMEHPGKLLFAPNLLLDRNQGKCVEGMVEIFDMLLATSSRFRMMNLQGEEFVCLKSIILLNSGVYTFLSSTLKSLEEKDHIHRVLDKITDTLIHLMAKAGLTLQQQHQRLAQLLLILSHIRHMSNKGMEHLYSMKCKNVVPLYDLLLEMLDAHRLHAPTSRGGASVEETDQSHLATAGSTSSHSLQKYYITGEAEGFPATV

In the case of `N#Cc1ccccc1C#N`, the Potency result in experiment [1], in [2], in experiment [3], in experiment [6] and in experiment [7] was “inactive” in each case. The outcome in [4], in [5] and in [8] was inactive.
`O=P(O)(O)C(O)(Cc1cccnc1)P(=O)(O)O`: the Potency result in experiment [1], in experiment [2], in [3], in experiment [10] and in experiment [7] was “inactive” each time. The result in experiment [4], in experiment [5], in experiment [9] and in [8] was inactive.
On to `O=C(O)Cc1ccccc1Oc1ccc(Cl)cc1Cl`, for which the Potency result in [1], in experiment [2], in experiment [3], in experiment [10] and in [7] was “inactive” each time. The outcome in experiment [4], in [5], in [9] and in [8] was inactive.
For the molecule `CN1CCN(C(=O)C2CCCCC2)CC1`, the Potency result in experiment [1], in experiment [2], in experiment [3], in [10] and in experiment [7] was “inactive” throughout. Also, the result in experiment [4], in experiment [5], in experiment [9] and in experiment [8] was inactive.
As for `CCCCC(O)/C=C(C)/C=C/C=C/C(=O)N1CCCC1=O` (stereo not drawn), the Potency result in experiment [1], in experiment [2], in [3] and in experiment [7] was “inactive” in each case. The result in [4], in experiment [5], in experiment [9] and in experiment [8] was inactive.
As for `CN(C)CCC[C@@]1(c2ccc(F)cc2)OCc2cc(C#N)ccc21`, the Potency entry in experiment [1], in experiment [2], in experiment [3], in experiment [10] and in [7] was “inactive” in each case. Besides, the result in experiment [4], in experiment [5], in experiment [9] and in experiment [8] was inactive.
Regarding `CC(=O)c1ccc(O)c(C(N)=O)c1`, the Potency entry in experiment [1], in [2], in experiment [3], in experiment [6] and in experiment [7] was “inactive” throughout. For the same molecule, the outcome in experiment [4], in experiment [5] and in [8] was inactive.
Take `CCN(CC)CC(=O)Oc1ccc(NC(C)=O)cc1`: the Potency entry in [1], in experiment [2], in experiment [3], in experiment [6] and in experiment [7] was “inactive” each time. Further, the result in [4], in experiment [5] and in experiment [8] was inactive.
With `NS(=O)(=O)c1cc2c(cc1C(F)(F)F)NCNS2(=O)=O`, the Potency result in experiment [1], in experiment [2], in experiment [3], in experiment [10] and in experiment [7] was “inactive” throughout. The outcome in experiment [4], in experiment [5], in experiment [9] and in experiment [8] was inactive.
`CN1C(CCl)Nc2cc(Cl)c(S(N)(=O)=O)cc2S1(=O)=O` (stereo not drawn): the Potency result in experiment [1], in experiment [2], in experiment [3], in experiment [10] and in [7] was “inactive” in each case. For the same molecule, the outcome in experiment [4], in experiment [5], in experiment [9] and in experiment [8] was inactive.
In the case of `CC(O)CCCCn1c(=O)c2c(ncn2C)n(C)c1=O` (stereo not drawn), the Potency result in experiment [1], in [2], in experiment [3], in experiment [10] and in experiment [7] was “inactive” throughout. The outcome in experiment [4], in experiment [5], in experiment [9] and in [8] was inactive.
Regarding `C[C@]12C=CC(=O)C=C1[C@@H](F)C[C@@H]1[C@@H]2[C@@H](O)C[C@@]2(C)[C@H]1CC[C@]2(O)C(=O)CO`, the Potency entry in [1], in [3], in [10] and in [7] was “inactive” each time. Besides, in [2], the Potency was 10.7 µM (active). Further, the outcome in [4], in experiment [5], in experiment [9] and in [8] was inactive.
Turning to `CCCc1ncc(C(=O)O)s1`, the Potency entry in experiment [1], in experiment [2], in experiment [3], in experiment [6] and in experiment [7] was “inactive” each time. Further, the result in [4], in experiment [5] and in experiment [8] was inactive.
Regarding `O=C1CCCc2c(O)cccc21`, the Potency entry in experiment [1], in experiment [2], in experiment [3], in experiment [6] and in experiment [7] was “inactive” in each case. In addition, the result in [4], in experiment [5] and in experiment [8] was inactive.
As to `O=C(O)/C=C(\CC(=O)O)C(=O)O`, the Potency result in experiment [1], in experiment [2], in [3], in experiment [10] and in experiment [7] was “inactive” each time. Moreover, the result in experiment [4], in experiment [5], in [9] and in experiment [8] was inactive.
For the molecule `CN(C)CCc1c[nH]c2ccc(C[C@H]3COC(=O)N3)cc12`, the Potency result in experiment [1], in experiment [2], in experiment [3], in experiment [10] and in [7] was “inactive” throughout. Besides, the result in experiment [4], in experiment [5], in experiment [9] and in experiment [8] was inactive.
For `CC(=O)Nc1ccc(S(=O)(=O)Nc2cc(C)on2)cc1`, the Potency result in [1], in experiment [2], in experiment [3] and in experiment [7] was “inactive” throughout. The outcome in experiment [4], in [5], in experiment [9] and in experiment [8] was inactive. Moreover, the PLD induction in [10] was 3.97% [at 7.66 µM].
For the molecule `CCCCCCCCCCCC(C)=O`, the Potency result in [1], in [2], in experiment [3] and in experiment [7] was “inactive” throughout. Further, the result in experiment [4], in experiment [5], in [9] and in [8] was inactive.
For the molecule `CCN1CCN(C(=O)N[C@@H](C(=O)N[C@@H]2C(=O)N3C(C(=O)O)=C(CSc4nnnn4C)CS[C@H]23)c2ccc(O)cc2)C(=O)C1=O`, the Potency entry in [1], in experiment [2], in [3], in experiment [10] and in [7] was “inactive” throughout. The result in experiment [4], in [5], in experiment [9] and in experiment [8] was inactive.
For `CNC(C)=O`, the Potency result in experiment [1], in [2], in [3] and in [7] was “inactive” in each case. The outcome in experiment [4], in experiment [5], in [9] and in experiment [8] was inactive.
On to `CCCCCCCCC1CO1` (stereo not drawn), for which the Potency result in [1], in experiment [2], in experiment [3] and in experiment [6] was “inactive” in each case. For the same molecule, the result in experiment [4], in experiment [5] and in [8] was inactive.
`COC(=O)c1cc(Cl)c(NC(C)=O)cc1OC`: the Potency entry in experiment [1], in experiment [2], in experiment [3], in experiment [6] and in [7] was “inactive” each time. Further, the result in experiment [4], in experiment [5] and in experiment [8] was inactive.
For the molecule `Nc1ccc(C(=O)NCC(=O)O)cc1`, the Potency entry in [1], in experiment [2], in experiment [3], in experiment [10] and in [7] was “inactive” each time. Further, the result in [4], in experiment [5], in experiment [9] and in experiment [8] was inactive.
For `Nc1nc(Cl)cc(Cl)n1`, the Potency entry in experiment [1], in experiment [2], in experiment [3] and in experiment [7] was “inactive” throughout. Also, the outcome in experiment [4], in [5], in [9] and in experiment [8] was inactive.
For `CCCCc1ccc(Cl)cc1`, the Potency entry in [1], in [2], in experiment [3] and in [7] was “inactive” each time. Moreover, the outcome in experiment [4], in experiment [5], in experiment [9] and in experiment [8] was inactive.
Turning to `COC(=O)c1c(C)cc(O)c(C)c1O`, the Potency result in [1], in experiment [2], in [3] and in experiment [7] was “inactive” each time. For the same molecule, the result in experiment [4], in experiment [5], in experiment [9] and in experiment [8] was inactive.
Consider `C=CCCCCCCCCOC(C)=O`, for which the Potency result in experiment [1], in experiment [2], in experiment [3] and in [7] was “inactive” throughout. Further, the result in experiment [4], in experiment [5], in [9] and in experiment [8] was inactive.

Source of the values: PubChem BioAssay (Tox21).
